The panel holds about 83,000 compounds, 20% with a hit somewhere; the sample as a whole holds those more often.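 Single-dose data. Exposure time 48 hours. Values below 10 considered active.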 Values without a mark were called inactive. Calls of active or inactive are those of the source.

This note sets out measurements from PubChem BioAssay (NCI).

Some test systems named below: NCI-H23 lung; NCI-H226 lung; NCI-H322M lung; HOP-62 NSCLC; NCI-H460 lung; HOP-92 NSCLC; NCI-H522 lung; A549/ATCC NSCLC; 786-0 renal; COLO 205 colon; DU-145 prostate; K-562 leukemia; MALME-3M melanoma; MDA-MB-231 breast; RXF 393 renal; SF-268 CNS; SF-295 CNS; SF-539 CNS; UACC-257 melanoma; M14 melanoma.
Common to all, as to test: NCI-60 one-dose screen, 48 h (100 = growth as untreated, 0 = no growth, -100 = all killed)
Common to all, as to details: 10 µM unless noted

With `COc1ccc(-c2nnc(N3CCN(C(=O)CN4CCN(c5ccccc5)CC4)CC3)nc2-c2ccc(OC)cc2)cc1`, the growth in the assay on NCI-H23 lung was 48.3%; in the assay with NCI-H226 lung, 46.7%; in the assay on NCI-H322M lung, 77.3%; in the assay on HOP-62 NSCLC, 58.9%; in the assay with NCI-H460 lung, 14%; in the assay with HOP-92 NSCLC it was 23.2%. Moreover, the growth in the assay with NCI-H522 lung is 14.2%; in the assay on A549/ATCC NSCLC, 28%; with 786-0 renal, 33.7%; in the assay on COLO 205 colon, 17.5%; in the assay with DU-145 prostate, 57.8%; with K-562 leukemia, 4.73% (active). For the same compound, the growth in the assay on MALME-3M melanoma is 34.2%; with MDA-MB-231 breast, 65.1%; in the assay on RXF 393 renal it was -9.53% (active); with SF-268 CNS, 52.8%; with SF-295 CNS it was -23% (active); with SF-539 CNS, 46.6%. The growth was 31.2% in the assay with UACC-257 melanoma and 49% with M14 melanoma.
Consider `O=C(Nc1cc(Br)ccn1)c1cc2cc(Nc3nc(-c4ccccc4)nc4ccccc34)ccc2oc1=O`, for which the growth was 98.6% in the assay on NCI-H23 lung; 117% with NCI-H226 lung; 111% in the assay on NCI-H322M lung; 103% in the assay on HOP-62 NSCLC; 106% in the assay on NCI-H460 lung; 105% with HOP-92 NSCLC. Further, the growth with NCI-H522 lung is 95.2%; in the assay on A549/ATCC NSCLC, 104%; in the assay on 786-0 renal it was 94.2%; in the assay on COLO 205 colon it was 105%; in the assay on DU-145 prostate, 111%; with K-562 leukemia it was 88.6%. In addition, the growth is 117% in the assay on MALME-3M melanoma; 118% in the assay on MDA-MB-231 breast; 133% in the assay on RXF 393 renal; 112% in the assay with SF-268 CNS; 108% in the assay on SF-295 CNS; 105% in the assay with SF-539 CNS. Besides, the growth in the assay with UACC-257 melanoma is 112%; with M14 melanoma it was 102%.
As to `C=C1C(=O)O[C@H]2[C@H]1CC/C(C=Nc1c(N)cc(F)cc1Br)=C\CC[C@@]1(C)O[C@@H]21`, the growth with NCI-H23 lung was 93.1%; in the assay with NCI-H226 lung it was 82.9%; in the assay with NCI-H322M lung it was 97.7%; with HOP-62 NSCLC, 89.2%; in the assay with NCI-H460 lung it was 96.3%; in the assay with HOP-92 NSCLC, 97.3%. The growth was 53.8% with NCI-H522 lung; 78.8% in the assay with A549/ATCC NSCLC; 43.8% with 786-0 renal; 38.8% with COLO 205 colon; 55.2% in the assay with DU-145 prostate; 20.3% in the assay on K-562 leukemia. For the same compound, the growth is 99.5% in the assay on MALME-3M melanoma; 65.1% in the assay with MDA-MB-231 breast; 66.3% in the assay with RXF 393 renal; 83.1% in the assay with SF-268 CNS; 99.7% in the assay with SF-295 CNS; 86.9% in the assay with SF-539 CNS. Also, the growth with UACC-257 melanoma is 81.9%; with M14 melanoma, 66.2%.
On to `Cc1cnc(SCc2ccc(Cl)cc2Cl)nc1Nc1ccc(Cl)c(Cl)c1`, for which the growth in the assay with NCI-H23 lung was 92.8%; in the assay on NCI-H226 lung, 101%; in the assay with NCI-H322M lung, 82%; in the assay on HOP-62 NSCLC it was 93.4%; with NCI-H460 lung it was 92.2%; in the assay with HOP-92 NSCLC it was 76%. Besides, the growth in the assay with NCI-H522 lung is 66.7%; in the assay on A549/ATCC NSCLC it was 78.2%; in the assay on 786-0 renal it was 92.3%; with COLO 205 colon, 117%; in the assay with DU-145 prostate, 95.1%; in the assay on K-562 leukemia, 69.3%. Further, the growth in the assay with MALME-3M melanoma is 103%; in the assay on MDA-MB-231 breast, 88.3%; in the assay on RXF 393 renal, 97.4%; in the assay on SF-268 CNS, 90.5%; in the assay with SF-295 CNS it was 92.8%; in the assay with SF-539 CNS it was 105%. The growth was 91.4% in the assay with UACC-257 melanoma and 98.7% in the assay with M14 melanoma.
For the compound `CN1CCN(/C=C2\CC(C(=O)NCc3ccc(Cl)cc3Cl)NC2=O)CC1` (stereo not given), the growth with NCI-H23 lung was 99.5%; in the assay with NCI-H226 lung it was 85.7%; in the assay with NCI-H322M lung, 104%; in the assay with HOP-62 NSCLC, 108%; in the assay on NCI-H460 lung it was 104%; in the assay on HOP-92 NSCLC it was 98.8%. Also, the growth in the assay with NCI-H522 lung is 98.3%; in the assay with A549/ATCC NSCLC it was 94.2%; with 786-0 renal it was 116%; in the assay with COLO 205 colon, 116%; in the assay with DU-145 prostate it was 108%; in the assay with K-562 leukemia, 95.7%. The growth in the assay on MALME-3M melanoma was 98.6%; in the assay with MDA-MB-231 breast, 104%; in the assay with RXF 393 renal, 103%; in the assay with SF-268 CNS, 97.9%; in the assay with SF-295 CNS it was 110%; in the assay with SF-539 CNS, 102%. Moreover, the growth in the assay with UACC-257 melanoma is 93.2%; in the assay on M14 melanoma, 110%.
Regarding `COC(=O)CCc1cc(O)c2c(c1)[C@@H](C(=O)OC)[C@H](c1ccc(O)c(O)c1)O2`, the growth in the assay with NCI-H23 lung is 76.5%; in the assay on NCI-H226 lung, 102%; in the assay with NCI-H322M lung, 98.3%; in the assay on HOP-62 NSCLC, 54.3%; in the assay with NCI-H460 lung, 107%; in the assay on HOP-92 NSCLC, 79.8%. Moreover, the growth in the assay on NCI-H522 lung was 51.8%; in the assay with A549/ATCC NSCLC, 98%; with 786-0 renal, 93.9%; in the assay with COLO 205 colon, 104%; in the assay with DU-145 prostate, 95%; in the assay with K-562 leukemia, 26.2%. Besides, the growth with MALME-3M melanoma was 66.8%; in the assay with MDA-MB-231 breast, 78.8%; with RXF 393 renal, 88.5%; with SF-268 CNS it was 74.1%; with SF-295 CNS, 84.7%; in the assay with SF-539 CNS, 74.5%. Further, the growth in the assay with UACC-257 melanoma was 85.6%; in the assay on M14 melanoma, 32.5%.
Regarding `COc1ccc(-c2nnc(N3CCN(C(=O)CN4CCN(c5ccc(OC)cc5)CC4)CC3)nc2-c2ccc(OC)cc2)cc1`, the growth was 21.4% with NCI-H23 lung; -81.4% (active) with NCI-H226 lung; 32.6% in the assay with NCI-H322M lung; 1.58% (active) in the assay on HOP-62 NSCLC; 29.3% in the assay on NCI-H460 lung; -62.9% (active) with HOP-92 NSCLC. Further, the growth is -84.5% (active) with NCI-H522 lung; 59.1% in the assay with A549/ATCC NSCLC; 26.3% with 786-0 renal; 19% with COLO 205 colon; -16.3% (active) in the assay with DU-145 prostate; -56.7% (active) in the assay with K-562 leukemia. Besides, the growth is -72.7% (active) with MALME-3M melanoma; 8.6% (active) with MDA-MB-231 breast; -34.8% (active) in the assay with RXF 393 renal; -32.4% (active) with SF-268 CNS; -60.6% (active) in the assay with SF-295 CNS; 32% in the assay on SF-539 CNS. Also, the growth in the assay on UACC-257 melanoma was -8.52% (active); with M14 melanoma, -17.3% (active).
As to `O=C1C(=O)c2c(nc3ccc(C(F)(F)F)cn23)-c2ccccc21`, the growth was -30.8% (active) in the assay on NCI-H23 lung; -96.6% (active) with NCI-H226 lung; -94.8% (active) in the assay with NCI-H322M lung; -97.5% (active) with HOP-62 NSCLC; -64.8% (active) in the assay with NCI-H460 lung; -77.9% (active) with HOP-92 NSCLC. Further, the growth in the assay on NCI-H522 lung is -72.4% (active); in the assay with A549/ATCC NSCLC it was -51.4% (active); in the assay on 786-0 renal it was -80.8% (active); in the assay on COLO 205 colon, -78.9% (active); in the assay with DU-145 prostate, -96.3% (active); with K-562 leukemia, -41.9% (active). Further, the growth in the assay on MALME-3M melanoma was -97.3% (active); in the assay with MDA-MB-231 breast, -22.7% (active); in the assay with RXF 393 renal it was -94.8% (active); in the assay with SF-268 CNS, -78.7% (active); in the assay with SF-295 CNS it was -96.5% (active); in the assay on SF-539 CNS, -97.4% (active). For the same compound, the values for the growth in the assay on UACC-257 melanoma and with M14 melanoma were -97.1% (active) and -79.5% (active), respectively.
